PubChem BioAssay (NCI)
About 83,000 compounds went through this panel and 20% of them were active in at least one assay; those are over-represented in the sample as a whole.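 Percent growth is the endpoint: 0 to 100 indicates growth inhibition (40 means 60% inhibition), 0 means no net growth, and negative values indicate cell death.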 The source made the active and inactive calls. Rule for the calls: active = growth percent below 10; inactive = the rest.

Columns and labels:
Assay in all cases: NCI-60 one-dose screen, 48 h (100 = growth as untreated, 0 = no growth, -100 = all killed)
Settings in all cases: 10 µM unless noted
HCT-15 colon = test system: HCT-15 colon
HT29 colon = test system: HT29 colon
SNB-75 CNS = test system: SNB-75 CNS
SNB-19 CNS = test system: SNB-19 CNS
U251 CNS = test system: U251 CNS
PC-3 prostate = test system: PC-3 prostate
SK-MEL-5 melanoma = test system: SK-MEL-5 melanoma
UACC-62 melanoma = test system: UACC-62 melanoma
LOX IMVI melanoma = test system: LOX IMVI melanoma
SK-MEL-2 melanoma = test system: SK-MEL-2 melanoma
EKVX NSCLC = test system: EKVX NSCLC
SN12C renal = test system: SN12C renal
UO-31 renal = test system: UO-31 renal
ACHN renal = test system: ACHN renal
CAKI-1 renal = test system: CAKI-1 renal
A498 renal = test system: A498 renal
CCRF-CEM leukemia = test system: CCRF-CEM leukemia
MOLT-4 leukemia = test system: MOLT-4 leukemia
TK-10 renal = test system: TK-10 renal

Measured: growth

COc1cc(/C=N/NC(=O)c2cn(C3CC3)c3c(OC)c(N4CC5CCCNC5C4)c(F)cc3c2=O)ccc1O (stereo not drawn)
active: HT29 colon -0.257% | U251 CNS -67% | LOX IMVI melanoma -83.5% | CCRF-CEM leukemia 2.53% | MOLT-4 leukemia 2.34%
inactive: HCT-15 colon 32% | SNB-75 CNS 106% | SNB-19 CNS 26.2% | PC-3 prostate 45.1% | SK-MEL-5 melanoma 95.4% | UACC-62 melanoma 91.5% | SK-MEL-2 melanoma 113% | EKVX NSCLC 24.9% | SN12C renal 23.8% | UO-31 renal 81.1% | ACHN renal 35.3% | CAKI-1 renal 82.9% | A498 renal 99.4%

O=C(O)c1ccc(-n2cc(CNc3cc(F)c(F)c(F)c3)c(-c3ccc(F)cc3)n2)cc1
inactive: HCT-15 colon 68.1% | HT29 colon 108% | SNB-75 CNS 100% | SNB-19 CNS 95.3% | U251 CNS 97.8% | PC-3 prostate 79.2% | SK-MEL-5 melanoma 81.2% | UACC-62 melanoma 64.9% | LOX IMVI melanoma 105% | SK-MEL-2 melanoma 78.7% | EKVX NSCLC 85.6% | SN12C renal 91.9% | UO-31 renal 77.4% | TK-10 renal 150% | ACHN renal 71.4% | A498 renal 97.6% | CCRF-CEM leukemia 82.7% | MOLT-4 leukemia 74.2%

COc1ccc2c(c1)c(CC(=O)[Se]CCC#N)c(C)n2C(=O)c1ccc(Cl)cc1
inactive: PC-3 prostate 17.4% | UACC-62 melanoma 41.3%
active: HCT-15 colon -64.7% | HT29 colon -31.2% | SNB-75 CNS -30.1% | SNB-19 CNS -45.2% | U251 CNS 1.11% | SK-MEL-5 melanoma -73.4% | LOX IMVI melanoma -50.4% | SK-MEL-2 melanoma 9.95% | SN12C renal -82.6% | UO-31 renal -21.7% | TK-10 renal -74.7% | ACHN renal 5.57% | A498 renal -42.9% | CCRF-CEM leukemia 5.22% | MOLT-4 leukemia 0.134%

COc1ccc(-c2cc(-c3ccc(Cl)cc3)c(C#N)c(=O)n2Cc2ccc(C(=O)O)cc2)cc1
active: SNB-75 CNS 3.46%
inactive: HCT-15 colon 79% | HT29 colon 117% | SNB-19 CNS 90.1% | U251 CNS 84.3% | PC-3 prostate 68.9% | SK-MEL-5 melanoma 87.2% | UACC-62 melanoma 18.4% | LOX IMVI melanoma 75.7% | SK-MEL-2 melanoma 61.9% | EKVX NSCLC 98.2% | SN12C renal 103% | UO-31 renal 68.1% | TK-10 renal 116% | ACHN renal 102% | CAKI-1 renal 70.3% | A498 renal 83% | CCRF-CEM leukemia 30.7% | MOLT-4 leukemia 53.1%

COc1c(N2CC3CCCNC3C2)c(F)cc2c(=O)c(C(=O)N/N=C/c3ccc(Br)cc3)cn(C3CC3)c12 (stereo not drawn)
inactive: HT29 colon 13.6% | SNB-75 CNS 103% | SNB-19 CNS 88.3% | U251 CNS 86.9% | PC-3 prostate 65.1% | SK-MEL-5 melanoma 84% | UACC-62 melanoma 43% | SK-MEL-2 melanoma 100% | EKVX NSCLC 90.4% | SN12C renal 78.8% | UO-31 renal 60.5% | TK-10 renal 121% | ACHN renal 89.2% | A498 renal 74.3% | CCRF-CEM leukemia 55.3% | MOLT-4 leukemia 54.9%
active: HCT-15 colon 1.76% | LOX IMVI melanoma -73.5%

CC(C)(C)n1nnnc1C(Nc1cccc2c1OCO2)c1cc2cccc3ccc4cccc1c4c32 (stereo not drawn)
active: CCRF-CEM leukemia -12.9%
inactive: HCT-15 colon 71% | HT29 colon 81.2% | SNB-75 CNS 115% | SNB-19 CNS 83.5% | U251 CNS 85.9% | PC-3 prostate 59.4% | SK-MEL-5 melanoma 85% | UACC-62 melanoma 65.3% | LOX IMVI melanoma 86.7% | EKVX NSCLC 73.7% | SN12C renal 90.5% | UO-31 renal 67.8% | TK-10 renal 116% | ACHN renal 85.6% | CAKI-1 renal 64.5% | MOLT-4 leukemia 67.1%

Cc1ccc(-n2cc(/C=N/NC(=O)c3nc(N)n[nH]3)c(-c3ccc(S(C)(=O)=O)cc3)n2)cc1
inactive: HCT-15 colon 86.4% | HT29 colon 105% | SNB-75 CNS 92.2% | SNB-19 CNS 97.4% | U251 CNS 101% | PC-3 prostate 96.8% | SK-MEL-5 melanoma 103% | UACC-62 melanoma 88.5% | LOX IMVI melanoma 90.2% | SK-MEL-2 melanoma 103% | EKVX NSCLC 92.9% | SN12C renal 96.6% | UO-31 renal 92.6% | TK-10 renal 119% | ACHN renal 101% | CAKI-1 renal 92.6% | A498 renal 97.6% | MOLT-4 leukemia 97.9%

C=CCn1c(SCC(=O)Nc2ccc(C(=O)/C=C/c3ccc(Br)cc3)cc2)nnc1-c1c[nH]c2ccccc12
inactive: HCT-15 colon 93.4% | HT29 colon 94.1% | SNB-75 CNS 95.4% | SNB-19 CNS 89.1% | U251 CNS 87.9% | PC-3 prostate 68% | SK-MEL-5 melanoma 72.3% | UACC-62 melanoma 64.6% | LOX IMVI melanoma 49% | SK-MEL-2 melanoma 93.4% | EKVX NSCLC 82.2% | SN12C renal 81.1% | UO-31 renal 59.7% | TK-10 renal 95.9% | ACHN renal 87.8% | A498 renal 88.9% | CCRF-CEM leukemia 83% | MOLT-4 leukemia 66.3%
